Consider 18 molecules from PubChem BioAssay (NCATS).

Values without a mark were called inactive. Records with an inconclusive call do not appear. Calls of active or inactive are those of the source. Calls follow the shape of the dose curve; as a rule, active = well fitted curve in the direction sought with a large enough effect; inconclusive = small, poorly fitted or top-dose-only effect, or another doubt; inactive = no such curve, though single readings can be large; an effect the other way counts as inactive or inconclusive.

The target in assay [1] is Glutathione peroxidase 1 (Homo sapiens) (UniProt P07203). As to the kind of experiment: Primary qHTS Assay for Inhibitors of Recombinant Selenoprotein Glutathione Peroxidase 1 (GPX1) (AID 1845191). Also: nearly all actives have a fitted effect of over 65% in size. In short, it runs like this:
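NADPH consumption tracked by fluorescence at 340/450 nm between t=0 and t=15 min, room temperature. Final mix: 10 nM GPX1, 100 nM glutathione reductase, 1 mM GSH, 0.5 mM NADPH, 0.5 mM cumene hydroperoxide, 0.01% BSA; 30 min compound–enzyme preincubation.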
In general terms: qHTS replaces the single test concentration by a dilution series.

Assay [2] deals with Phospholipid hydroperoxide glutathione peroxidase GPX4 (Homo sapiens) (UniProt P36969). Kind of assay: Primary qHTS Assay for Inhibitors of Recombinant Selenoprotein Glutathione Peroxidase 4 (GPX4) (AID 1845192). Also: nearly all actives have a fitted effect of over 65% in size. In short, it runs like this: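 NADPH consumption followed by fluorescence at 340/450 nm, t=0 and after 15 min at room temperature. Reaction started with cumene hydroperoxide (0.5 mM final) after 30 min compound–GPX4 preincubation; final 200 nM GPX4, 100 nM GR, 1 mM GSH, 0.5 mM NADPH.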
Chain of Phospholipid hydroperoxide glutathione peroxidase GPX4 (Homo sapiens) (P36969 whole entry, looked up): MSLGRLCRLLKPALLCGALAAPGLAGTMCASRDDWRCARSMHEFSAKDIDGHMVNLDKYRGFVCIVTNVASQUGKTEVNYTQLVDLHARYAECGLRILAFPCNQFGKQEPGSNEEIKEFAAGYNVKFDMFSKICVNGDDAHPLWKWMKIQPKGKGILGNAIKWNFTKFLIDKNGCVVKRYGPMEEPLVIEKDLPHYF

The target in assay [3] is Luciferin 4-monooxygenase (Photinus pyralis) (UniProt P08659). Kind of assay: Primary firefly luciferase (FLuc) qHTS assay for identification of artifact compounds. (AID 1845220). Also: nearly all actives have a fitted effect of over 60% in size. In short, it runs like this: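 Compounds sat 15 min at room temperature with 10 uM luciferin and 10 uM ATP (pH 7.6 Tris acetate). Firefly luciferase (10 nM final) was then added, and luminescence was read 5 min later. Data normalized to no-enzyme and DMSO controls were Hill-fitted.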

Assay [4] can be described thus: Primary fluorescence-based thiol-reactive (MSTI) qHTS assay for identification of artifact compounds. (AID 1845221). Also: nearly all actives have a fitted effect of over 65% in size. Also: potency is read from the fitted curve at half-maximal effect. The essentials:
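Reactivity toward the thiol probe MSTI (4 uM) is scored by fluorescence at Ex/Em 525/598 nm after 1 h at room temperature. Acetyl-MSTI and MSTI define the activity scale.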

The test system of assay [5] is Nanoluciferase (engineered Oplophorus gracilirostris luciferase). Kind of assay: Primary Nanoluciferase (NLuc) qHTS assay for identification of artifact compounds. (AID 1845222). Also: series mostly up to about 54 µM. In short, it runs like this:
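Luminescence from secreted NLuc (filtered, 1:55-diluted S16 cell medium) read 5 min after Nano-Glo substrate; compounds preincubated 15 min, RT. Hill fits of inhibition normalized to DMSO and no-enzyme.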

A short description of assay [6]: Primary redox qHTS assay for identification of artifact compounds. (AID 1845223). Also: potency is read from the fitted curve at half-maximal effect. In short, it runs like this: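 Redox-cycling detection via DTT (250 uM final) oxidation coupled to Amplex Red (25 uM)/HRP (250 mU/mL) in HBSS. 15 min preincubation plus 30 min after DTT, room temperature. Ex/Em 525/598 nm; 4-parameter Hill fit against DMSO and 10 uM DA3003.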

Chain of Glutathione peroxidase 1 (Homo sapiens) (P07203 whole entry, looked up): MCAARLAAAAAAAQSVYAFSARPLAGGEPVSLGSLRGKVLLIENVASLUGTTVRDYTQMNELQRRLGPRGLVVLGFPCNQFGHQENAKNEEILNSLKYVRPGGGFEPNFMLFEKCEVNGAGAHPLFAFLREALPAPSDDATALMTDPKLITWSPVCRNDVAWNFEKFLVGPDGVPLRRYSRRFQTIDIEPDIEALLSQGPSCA

Consider `Cc1ccc(COC(=O)N2CC[C@@H](CNc3ncccn3)[C@@H](F)C2)cc1`, for which the Potency result in assay [1], in assay [2], in assay [3], in assay [4], in assay [5] and in assay [6] was “inactive” in each case.

On to `C=C1CCC[C@]2(C)CC[C@@](O)(C(=C)C(=O)O)C[C@@H]12`, for which the Potency entry in assay [1], in assay [2], in assay [3], in assay [4], in assay [5] and in assay [6] was “inactive” in each case.

Regarding `O=S(=O)(O)c1ccc(Nc2ncnc3c2ncn3[C@@H]2O[C@H](CO)[C@@H](O)[C@H]2O)cc1`, the Potency entry in assay [1], in assay [2], in assay [3], in assay [4], in assay [5] and in assay [6] was “inactive” in each case.

Turning to `CC(=O)OC(C)C(C)(O)C(=O)O[C@@H]1CC[C@]2(C)CC(=O)C(=C(C)C)C[C@H]2[C@]1(C)OC(C)=O` (stereo partly drawn), the Potency entry in assay [1], in assay [2], in assay [3], in assay [4], in assay [5] and in assay [6] was “inactive” in each case.

In the case of `C[C@]1(OC(=O)/C=C/c2ccccc2)C[C@@H](O)[C@]2(O)C=CO[C@@H](O[C@@H]3O[C@H](CO)[C@@H](O)[C@H](O)[C@H]3O)[C@@H]21`, the Potency entry in assay [1], in assay [2], in assay [3], in assay [4], in assay [5] and in assay [6] was “inactive” each time.

For `Cc1ccc([C@@H]2CC=C(C(=O)O)[C@H](c3ccc(C(C)(C)C)cc3)N2S(=O)(=O)c2ccc(C)cc2)cc1`, the Potency entry in assay [1], in assay [2], in assay [3], in assay [4], in assay [5] and in assay [6] was “inactive” in each case.

`COc1cn(-c2ccc(-n3cccn3)cc2F)nc(-c2ccnn2-c2ccccc2)c1=O`: the Potency result in assay [1], in assay [2], in assay [3], in assay [4], in assay [5] and in assay [6] was “inactive” throughout.

For `CCCc1[nH]nc2c1C(c1cc(Cl)cc(Cl)c1O)C(C#N)=C(N)O2` (stereo not drawn), the Potency result in assay [1], in assay [2], in assay [3], in assay [4] and in assay [5] was “inactive” throughout. Besides, the Potency in assay [6] was 11.9 µM (active).

As for `NC(=O)C(O[C@@H]1O[C@H](CO[C@@H]2O[C@H](CO)[C@@H](O)[C@H](O)[C@H]2O)[C@@H](O)[C@H](O)[C@H]1O)c1ccccc1` (stereo partly drawn), the Potency result in assay [1], in assay [2], in assay [3], in assay [4], in assay [5] and in assay [6] was “inactive” each time.

For `CC(C)=C1CC2C(CCC2(C)O)C(C)(O)CC1=O` (stereo not drawn), the Potency entry in assay [1], in assay [2], in assay [3], in assay [5] and in assay [6] was “inactive” in each case. For the same molecule, in assay [4], the Potency is 23.8 µM (active).

`COC(=O)C(CC1(O)c2ccccc2N2C(=O)C(CC(C)C)NC21)n1cnc2ccccc2c1=O` (stereo not drawn): the Potency result in assay [1], in assay [2], in assay [3], in assay [4], in assay [5] and in assay [6] was “inactive” in each case.

Regarding `C=C(C)[C@@H]1CC[C@]2(C(=O)O)CC[C@]3(C)C(CCC4[C@]5(C)C(CC[C@]43C)C(C)(C)[C@@H](O)[C@@H]5C(=O)O)C12` (stereo partly drawn), the Potency result in assay [1], in assay [2], in assay [3], in assay [4], in assay [5] and in assay [6] was “inactive” in each case.

As to `OC[C@@]1(O)CO[C@H](OC[C@H]2O[C@@H](OC(CCCCc3ccc(O)cc3)CCc3ccc(O)cc3)[C@H](O)[C@@H](O)[C@@H]2O)[C@@H]1O` (stereo partly drawn), the Potency result in assay [1], in assay [2], in assay [3], in assay [4], in assay [5] and in assay [6] was “inactive” each time.

Regarding `CC1CCC2(NC1)OC1C(O)C3C4CCC5CC(O[C@@H]6O[C@H](CO)[C@@H](O)[C@H](O)[C@H]6O[C@@H]6O[C@@H](C)[C@H](O)[C@@H](O)[C@H]6O)CCC5(C)C4CCC3(C)C1C2C` (stereo partly drawn), the Potency entry in assay [1], in assay [2], in assay [3], in assay [4], in assay [5] and in assay [6] was “inactive” each time.

Take `CC(=O)O[C@@H]1[C@@H](O)[C@H](C)O[C@@H](O[C@H]2[C@@H]3C=CO[C@@H](O[C@@H]4O[C@H](CO)[C@@H](O)[C@H](O)[C@H]4OC(C)=O)[C@@H]3[C@@]3(CO)O[C@@H]23)[C@@H]1OC(=O)/C=C/c1ccc(O)cc1`: the Potency entry in assay [1], in assay [2], in assay [3], in assay [5] and in assay [6] was “inactive” each time. Further, in assay [4], the Potency is 6.3 µM (active).

Consider `CC[C@@H](C)[C@H](N)C(=O)N1Cc2ccccc2C1`, for which the Potency entry in assay [1], in assay [2], in assay [3], in assay [4], in assay [5] and in assay [6] was “inactive” in each case.

In the case of `CC[C@H]1OC(=O)[C@H](C)C(=O)[C@H](C)[C@@H](OC2O[C@H](C)C[C@H](N(C)C)[C@H]2O)[C@@H](C)C[C@@H](C)C(=O)/C=C/[C@]1(C)O` (stereo partly drawn), the Potency entry in assay [1], in assay [2], in assay [3], in assay [4], in assay [5] and in assay [6] was “inactive” throughout.

For `COc1ccc(C2OCC3C(c4cc(OC)c5c(c4)OCO5)OCC23)cc1OC` (stereo not drawn), the Potency entry in assay [1], in assay [2], in assay [3], in assay [4], in assay [5] and in assay [6] was “inactive” in each case.
